# Results as given in the supplement of paper PMC6992640.
# Structures can show the parent of a compound that is named as a salt. ± gives the standard deviation of the averaged measurements.
# How the values were obtained:
# Assay in all cases: cell viability (% of vehicle); higher = less cytotoxic
# Conditions in all cases: 10 µM; 72 h
# [1] = test system: HCI01 (cells of a triple-negative basal-like breast cancer xenograft)
# [2] = test system: HCI03 (cells of an ER-positive luminal breast cancer xenograft)
# [3] = test system: HCI09 (cells of a triple-negative luminal androgen receptor type breast cancer xenograft)
# [4] = test system: HCI11 (cells of an ER-positive luminal breast cancer xenograft)
# [5] = test system: HCI13 (cells of an ER-positive luminal breast cancer xenograft)
# [6] = test system: HCI16 (cells of a triple-negative basal-like breast cancer xenograft)
# [7] = test system: UCD52 (cells of a triple-negative basal-like breast cancer xenograft)
# [8] = test system: WHIM2 (cells of a triple-negative basal-like breast cancer xenograft)
# [9] = test system: WHIM30 (cells of a triple-negative basal-like breast cancer xenograft)
# 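Also: PDX cells carrying CMV promoter-driven luciferase, viability read as total photon flux per second by IVIS imaging following D-luciferin, vehicle control 0.1% DMSO.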
smiles,measurement,setting,value
NC(=O)CN1CC(O)CC1=O (stereo unspecified) [Oxiracetam],cell viability,[1],111 ± 16
same,cell viability,[2],115
same,cell viability,[3],98.3 ± 9.9
same,cell viability,[4],71
same,cell viability,[5],123 ± 12
same,cell viability,[6],126
same,cell viability,[7],117 ± 3.4
same,cell viability,[8],112 ± 15
same,cell viability,[9],134 ± 8.7
C[C@]12COC(=O)C[C@@H]1CC[C@@H]1[C@@H]2CC[C@@]2(C)[C@H]1CC[C@]2(C)O [Oxandrolone],cell viability,[1],98.9 ± 17
same,cell viability,[2],108
same,cell viability,[3],107.8 ± 0.62
same,cell viability,[4],89.1
same,cell viability,[5],147 ± 18
same,cell viability,[6],117
same,cell viability,[7],95.8 ± 5.3
same,cell viability,[8],110 ± 23
same,cell viability,[9],110 ± 13
CCOC(=O)c1cncn1C(C)c1ccccc1.Cl (stereo unspecified) [Etomidate hydrochloride],cell viability,[1],137 ± 30
same,cell viability,[2],155
same,cell viability,[3],125 ± 37
same,cell viability,[4],117
same,cell viability,[6],117
same,cell viability,[7],97.3 ± 9.7
same,cell viability,[8],145 ± 30
same,cell viability,[9],76.4 ± 5.3
O=c1[nH]c2ccccc2n1CCCN1CCC(n2c(=O)[nH]c3cc(Cl)ccc32)CC1 [Domperidone],cell viability,[1],195 ± 80
same,cell viability,[2],103
same,cell viability,[3],113 ± 65
same,cell viability,[4],84.9
same,cell viability,[7],128 ± 5.5
same,cell viability,[8],83.8 ± 4.6
same,cell viability,[9],176 ± 9.8
O=S(=O)(F)Cc1ccccc1,cell viability,[1],131 ± 25
same,cell viability,[2],127
same,cell viability,[3],89.27 ± 0.7
same,cell viability,[4],92.5
same,cell viability,[5],87.2 ± 19
same,cell viability,[6],100
same,cell viability,[7],106.1 ± 0.78
same,cell viability,[8],104 ± 31
same,cell viability,[9],111 ± 22
C[N+](C)(C)CCCCCCCCCC[N+](C)(C)C.[Br-].[Br-] [Decamethonium Bromide],cell viability,[1],110 ± 4.6
same,cell viability,[2],120
same,cell viability,[3],100 ± 6.9
same,cell viability,[4],102
same,cell viability,[5],105 ± 1.9
same,cell viability,[6],105
same,cell viability,[7],78.9 ± 6.2
same,cell viability,[8],89.8 ± 8.7
same,cell viability,[9],101 ± 10
"Cl.NCC(O)c1ccc(O)cc1 (racemic) [(+,-)-Octopamine HCl]",cell viability,[1],101 ± 10
same,cell viability,[2],119
same,cell viability,[3],93 ± 10
same,cell viability,[4],98.3
same,cell viability,[6],120
same,cell viability,[7],91.1 ± 16
same,cell viability,[8],87.9 ± 7.5
same,cell viability,[9],149.4 ± 0.28
Cl.NCC1(CC(=O)O)CCCCC1 [Gabapentin HCl],cell viability,[1],142 ± 42
same,cell viability,[2],121
same,cell viability,[3],94.2 ± 3.2
same,cell viability,[4],90.2
same,cell viability,[5],109 ± 14
same,cell viability,[6],120
same,cell viability,[7],80.45 ± 0.75
same,cell viability,[8],85.7 ± 7.6
same,cell viability,[9],115.5 ± 0.43
CN(C)C1C(=O)C(C(N)=O)=C(O)C2(O)C(=O)C3=C(O)c4c(O)cccc4C(C)(O)C3CC12.Cl (stereo unspecified) [Tetracycline Hydrochloride],cell viability,[1],105 ± 10
same,cell viability,[2],108
same,cell viability,[3],89.46 ± 0.85
same,cell viability,[4],96.7
same,cell viability,[5],92.1 ± 4.3
same,cell viability,[6],87.5
same,cell viability,[7],77.3 ± 1.4
same,cell viability,[8],77.1 ± 20
same,cell viability,[9],116 ± 19
O=P1(N(CCCl)CCCl)NCCCO1 (stereo unspecified) [Cyclophosphamide],cell viability,[1],107 ± 4.7
same,cell viability,[2],98
same,cell viability,[3],104.9 ± 0.44
same,cell viability,[4],88.5
same,cell viability,[5],112 ± 5.9
same,cell viability,[6],80.3
same,cell viability,[7],99.09 ± 0.21
same,cell viability,[8],79.86 ± 0.25
same,cell viability,[9],115 ± 14
NC(Cc1ccc(N(CCCl)CCCl)cc1)C(=O)O (stereo unspecified) [Melphalan],cell viability,[1],76 ± 14
same,cell viability,[2],116
same,cell viability,[3],91.1 ± 6.3
same,cell viability,[4],107
same,cell viability,[5],77.7 ± 3.6
same,cell viability,[6],63.1
same,cell viability,[7],75.3 ± 11
same,cell viability,[8],58.5 ± 8.7
same,cell viability,[9],124 ± 3.2
CN(C)C(=O)C(CCN1CCC(O)(c2ccc(Cl)cc2)CC1)(c1ccccc1)c1ccccc1.Cl [Loperamide HCl],cell viability,[1],102 ± 20
same,cell viability,[2],84.8
same,cell viability,[3],53.5 ± 15
same,cell viability,[4],98.7
same,cell viability,[5],79.2 ± 6.6
same,cell viability,[6],95.1
same,cell viability,[7],49.1 ± 1.4
same,cell viability,[8],59.8 ± 8.3
same,cell viability,[9],102 ± 9.7
CC12CCC3C(CC=C4CC(O)CCC43C)C1CCC2=O (stereo unspecified) [Dehydroepiandrosterone (DHEA)],cell viability,[1],124 ± 8.8
same,cell viability,[2],107
same,cell viability,[3],87 ± 21
same,cell viability,[4],112
same,cell viability,[5],111 ± 12
same,cell viability,[6],102
same,cell viability,[7],98.2 ± 9.5
same,cell viability,[8],93.3 ± 20
same,cell viability,[9],111 ± 4
C#CC1(O)C=CC2C3CCC4=CC(=O)CCC4C3CCC21CC (stereo unspecified) [Gestodene],cell viability,[2],149
same,cell viability,[3],97.4 ± 20
same,cell viability,[4],122
same,cell viability,[5],179 ± 25
same,cell viability,[6],184
same,cell viability,[7],143.1 ± 1.4
same,cell viability,[8],106 ± 5
Br.CN1C2CC(OC(=O)C(CO)c3ccccc3)CC1C1OC12 (stereo unspecified) [Scopolamine hydrobromide],cell viability,[1],108 ± 3.9
same,cell viability,[2],120
same,cell viability,[3],91.5 ± 17
same,cell viability,[4],104
same,cell viability,[5],83.67 ± 0.26
same,cell viability,[6],127
same,cell viability,[7],90.98 ± 0.47
same,cell viability,[8],122 ± 1.4
same,cell viability,[9],133.3 ± 1.1
OC(c1ccccc1)(c1ccccc1)C1CCNCC1 [Azacyclonol],cell viability,[1],98.1 ± 19
same,cell viability,[2],137
same,cell viability,[3],84.5 ± 38
same,cell viability,[4],93.8
same,cell viability,[5],79 ± 10
same,cell viability,[6],110
same,cell viability,[7],95.8 ± 10
same,cell viability,[8],109 ± 34
same,cell viability,[9],113 ± 2.1
"CC(=Cc1csc(C)n1)C1CC2OC2(C)CCCC(C)C(O)C(C)C(=O)C(C)(C)C(O)CC(=O)O1 (stereo unspecified) [Epothilone B (EPO906, Patupilone)]",cell viability,[1],154 ± 16
same,cell viability,[2],119
same,cell viability,[3],91.4 ± 4.8
same,cell viability,[4],99.2
same,cell viability,[5],111 ± 2.6
same,cell viability,[7],78.2 ± 9.1
same,cell viability,[8],75.9 ± 13
same,cell viability,[9],137 ± 13
Cl.NCCc1c[nH]c2ccc(O)cc12 [Serotonin HCl],cell viability,[1],103 ± 13
same,cell viability,[2],132
same,cell viability,[3],99.9 ± 4
same,cell viability,[4],94.8
same,cell viability,[5],57.8 ± 1.6
same,cell viability,[6],109
same,cell viability,[7],100 ± 9.6
same,cell viability,[8],137 ± 45
same,cell viability,[9],163 ± 26
Cc1c(N)nc(C(CC(N)=O)NCC(N)C(N)=O)nc1C(=O)NC(C(=O)NC(C)C(O)C(C)C(=O)NC(C(=O)NCCc1nc(-c2nc(C(=O)NCCC[S+](C)C)cs2)cs1)C(C)O)C(O[C@@H]1O[C@@H](CO)[C@@H](O)[C@H](O)[C@@H]1O[C@H]1O[C@H](CO)[C@@H](O)[C@H](OC(N)=O)[C@@H]1O)c1cnc[nH]1 (stereo partly specified) [Bleomycin Sulfate],cell viability,[1],117 ± 3.2
same,cell viability,[3],61.2 ± 15
same,cell viability,[4],106
same,cell viability,[5],39.2 ± 24
same,cell viability,[6],83.4
same,cell viability,[7],109 ± 6.6
same,cell viability,[8],77 ± 1.2
same,cell viability,[9],100 ± 27
COc1ccc(C(CN(C)C)C2(O)CCCCC2)cc1.Cl (stereo unspecified) [Venlafaxine],cell viability,[1],103 ± 4.2
same,cell viability,[2],139
same,cell viability,[3],99.26 ± 0.21
same,cell viability,[4],103
same,cell viability,[5],124 ± 11
same,cell viability,[6],106
same,cell viability,[7],119 ± 17
same,cell viability,[8],118 ± 10
same,cell viability,[9],169 ± 35
CC1C=CC=CCCC=CC=CC=CC=CC(OC2OC(C)C(O)C(N)C2O)CC2OC(O)(CC(O)C(O)CCC(O)CC(O)CC(O)CC(=O)OC(C)C(C)C1O)CC(O)C2C(=O)O (stereo unspecified) [Nystatin (Fungicidin)],cell viability,[1],121 ± 47
same,cell viability,[2],139
same,cell viability,[3],128 ± 2.6
same,cell viability,[4],98.5
same,cell viability,[5],167 ± 21
same,cell viability,[6],150
same,cell viability,[7],118 ± 0.94
same,cell viability,[8],96.5 ± 1.8
same,cell viability,[9],147 ± 6.6
COc1cc2c(c(OC)c1OC)-c1ccc(OC)c(=O)cc1C(NC(C)=O)CC2 (stereo unspecified) [Colchicine],cell viability,[1],141 ± 19
same,cell viability,[2],109
same,cell viability,[3],120 ± 4.5
same,cell viability,[4],102
same,cell viability,[5],44.3 ± 2.3
same,cell viability,[6],108
same,cell viability,[7],146 ± 28
same,cell viability,[8],96 ± 9
same,cell viability,[9],145 ± 7.8
C=CCC1(O)CCC2C3CCC4=CC(=O)CCC4=C3C=CC21C (stereo unspecified) [Altrenogest],cell viability,[1],172 ± 56
same,cell viability,[2],125
same,cell viability,[3],65.5 ± 13
same,cell viability,[4],78.7
same,cell viability,[5],137 ± 7.6
same,cell viability,[6],150
same,cell viability,[7],83.1 ± 6.5
same,cell viability,[8],107 ± 12
same,cell viability,[9],141 ± 8.9
NCC1(CC(=O)O)CCCCC1 [Gabapentin],cell viability,[1],96.8 ± 7.7
same,cell viability,[2],119
same,cell viability,[3],97.8 ± 9.5
same,cell viability,[4],104
same,cell viability,[5],88.1 ± 2.5
same,cell viability,[6],76
same,cell viability,[7],77.8 ± 0.82
same,cell viability,[8],88.1 ± 8.3
same,cell viability,[9],76.9 ± 11
C[N+]1(C)[C@@H]2C[C@@H](OC(=O)C(CO)c3ccccc3)C[C@H]1[C@@H]1O[C@@H]12.[Br-] (stereo partly specified) [Methscopolamine],cell viability,[1],106 ± 8.5
same,cell viability,[2],128
same,cell viability,[3],107 ± 9.7
same,cell viability,[4],93.2
same,cell viability,[6],97.9
same,cell viability,[7],80.6 ± 12
same,cell viability,[8],87.7 ± 8
same,cell viability,[9],138.9 ± 0.7
